In PubChem BioAssay AID449762 (Southern Research Specialized Biocontainment Screening …, 2010):
In all, about 330,000 compounds went through this assay and about 1,900 (0.58%) were called active. Inconclusive results (about 4%) are left out. No stated cut-off is given here; in the data, inconclusive means inhibition above about 70% without an active follow-up result; inactive means below that. Not all results are given here. Results with a measured potency or affinity are listed apart.

Assay: M. tuberculosis growth inhibition, HTS (AID 449762);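 further: bacterial growth assessed after seven days of incubation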
Conditions: M. tuberculosis H37Rv growth inhibition, 7H9 media; at 25 µM; hits give high values

| Structure (SMILES) | inhibition |
| --- | --- |
| COc1ccc(/C=N/Nc2nnc(C)n2N)cc1OC | 54.6% (inactive) |
| Cc1cccc(C)c1-n1nnnc1SCSc1nnnn1-c1c(C)cccc1C | -0.17% (inactive) |
| Cc1ccc(C)c(N2C(=O)CC(N3CCN(Cc4ccc5c(c4)OCO5)CC3)C2=O)c1 (stereo not drawn) | -6.64% (inactive) |
| O=c1/c(=C\c2ccc(O)cc2)sc2nc(-c3ccccc3)c(-c3ccccc3)n12 | -4.61% (inactive) |
| CCOC(=O)C1=C(C)N=c2s/c(=C\c3ccc(OCC(=O)O)cc3)c(=O)n2C1c1ccccc1 (stereo not drawn) | -2.68% (inactive) |
| COc1cccc(CN(C)C(=O)/C=C/c2ccc(S(=O)(=O)N3CCCCCC3)cc2)c1 | 4.38% (inactive) |
| Cc1cc(=O)oc2ccc(OCC(=O)N3CCc4ccccc43)cc12 | -7.76% (inactive) |
| Cc1cc(=O)[nH]c(N=N/C(=N/Nc2ccccc2C)c2ccccc2)n1 | 68.7% (inactive) |
| COc1ccc(N/C(N)=N/c2nc(C)cc(=O)[nH]2)cc1 | 4.61% (inactive) |
| Oc1ccc(/C=N/Nc2ccc(Cl)nn2)c(O)c1O | -6.06% (inactive) |
| CCOc1ccccc1/C=N/Nc1ccc(Cl)nn1 | 13.2% (inactive) |
| C/C(=N\NC(=S)NCc1ccccc1)c1ccc(Cl)s1 | -0.65% (inactive) |
| C/C(=N\NC(N)=O)c1ccc(Cl)s1 | -8.77% (inactive) |
| Cc1cccc(N(C)S(=O)(=O)c2c(C)noc2C)c1 | 2.4% (inactive) |
| C/C(CC(=O)Nc1ccccn1)=N\NC(=O)c1ccccc1O | -3.57% (inactive) |
| O=C(Nc1ccc2oc(-c3cccc4ccccc34)nc2c1)c1ncn[nH]1 | 9.87% (inactive) |
| O=C(Nc1ccc2oc(-c3ccc(Cl)c(Cl)c3)nc2c1)c1ncn[nH]1 | 50.6% (inactive) |
| CC(=O)N(C(C)=O)c1c(C#N)c(C)n(-c2ccccc2)c1C(=O)c1ccccc1 | -0.27% (inactive) |
| CCCC(=O)c1ccc(-c2ccccc2)cc1 | 1.42% (inactive) |
| Cc1ccc2nc(NC(=O)CN3C(=O)NC4(CCCCC4)C3=O)sc2c1 | 5.87% (inactive) |
| COc1ccccc1NS(=O)(=O)c1cc(C(=O)NCCC(C)C)ccc1F | 16.6% (inactive) |
| CCOC(=O)c1nc2sc3c(c2c(=O)[nH]1)CCCC3 | 2.32% (inactive) |
| CC(C)CCOCc1nc2sc3c(c2c(=O)[nH]1)CCC(C)C3 (stereo not drawn) | -5.2% (inactive) |
| COC(=O)C1CCN(c2nc3ccccc3nc2C(C#N)C(=O)OCC(C)C)CC1 (stereo not drawn) | -4.17% (inactive) |

| Structure (SMILES) | inhibition |
| --- | --- |
| COc1ccccc1NS(=O)(=O)c1cccc(NC(=O)C2CC2)c1 | -4.5% (inactive) |
| O=[N+]([O-])c1ccc(OS(=O)(=O)Cc2ccccc2)cc1 | 4.45% (inactive) |
| COc1cc(OC)c(C#N)c(S(=O)(=O)Cc2ccccc2)c1 | -8.56% (inactive) |
| O=C(CS(=O)(=O)c1cn(CC(=O)N2CCCC2)c2ccccc12)Nc1ccccc1F | 2.67% (inactive) |
| Cc1c(C(c2ccc(F)cc2)c2c(C)n(C)n(-c3ccccc3)c2=O)c(=O)n(-c2ccccc2)n1C | 5.49% (inactive) |
| COc1ccc(-c2csc(NC(CO)c3nc4ccccc4n3Cc3ccc(C)cc3)n2)cc1 (stereo not drawn) | 25.6% (inactive) |
| OCCOCCn1c(C(CO)Nc2nc(-c3ccc(F)cc3)cs2)nc2ccccc21 (stereo not drawn) | 6.37% (inactive) |
| Cc1ccc(NCc2nc(SCC(=O)Nc3ccccc3)n[nH]2)cc1 | -2.62% (inactive) |
| COc1ccc(NC(=O)C(C)NS(=O)(=O)c2ccccc2)cc1Cl (stereo not drawn) | -8.72% (inactive) |
| COc1ccc(NC(=O)C(C)NS(=O)(=O)c2ccc(NC(C)=O)cc2)cc1Cl (stereo not drawn) | -1.73% (inactive) |
| COc1ccc(CCN=C(N)NS(=O)(=O)c2ccc(C)cc2)cc1OC | -1.62% (inactive) |
| Cc1ccccc1C1c2[nH]c3ccccc3c2CCN1C(=O)c1ccc(=O)n(C)n1 (stereo not drawn) | 53.9% (inactive) |
| CCc1ccc(C2c3[nH]c4ccccc4c3CCN2C(=O)c2cc[n+]([O-])cc2)cc1 (stereo not drawn) | -3.85% (inactive) |
| O=C(Nc1ccc(OCc2ccccc2)cc1)c1ccccc1 | -2.87% (inactive) |
| COc1cc(N/C=C(\C(C)=O)c2ccccc2)cc(OC)c1 | 4.79% (inactive) |
| COc1ccc(CCNCC(=O)Nc2ccc(OC(F)F)cc2)cc1 | -4.99% (inactive) |
| CCCCC1CCC(C(=O)N(CCCC)c2c(N)n(CCCC)c(=O)[nH]c2=O)CC1 (stereo not drawn) | -9.54% (inactive) |
| CC1CCc2c(sc3nc(CN4CCOCC4)nc(N4CCc5ccccc5C4)c23)C1 (stereo not drawn) | 6.42% (inactive) |
| Clc1nc(CN2CCOCC2)nc2sc3c(c12)CCC3 | 6.4% (inactive) |
| CCc1ccccc1Nc1nc(N)nc(CSCC(=O)c2cc(C)n(C)c2C)n1 | -11.5% (inactive) |
| O=C(NCCCc1ccc(F)cc1)C1CCC(=O)N(CCCN2CCCC2=O)C1 (stereo not drawn) | 11.4% (inactive) |
| O=C1CC(Sc2nnc(-c3ccccc3)o2)C(=O)N1c1ccccc1 (stereo not drawn) | -3.28% (inactive) |
| O=C1OCCC1Sc1nnc(-c2ccccc2)o1 (stereo not drawn) | -4.39% (inactive) |
| COc1ccccc1OCC(=O)Nc1ccc(S(=O)(=O)N2CCOCC2)cc1 | -3.94% (inactive) |
